PubChem BioAssay
Active and inactive are the calls of the source.

Experiments:
[1] = tested on: PRMT1 (protein arginine N-methyltransferase 1); assay: PRMT1 binders on small-molecule microarrays, primary screen, biochemical, small-molecule microarray, 635 nm fluorescence (AID 1088); details: small-molecule microarray binding, higher = more signal;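 note: binding of Prmt1 protein to compounds spotted on small-molecule microarray slides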
[2] = yeast growth modulation, basal conditions, primary screen, YJM789 clinical isolate, OD600, 24 h (AID 1089);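 note: growth of clinical yeast isolate S. cerevisiae YJM 789 seeded 1000 cells per well; test concentration not given here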; details: S. cerevisiae YJM789 growth, higher = more signal, called active from +8 up or from −8 down
[3] = fission yeast growth modulation, primary screen, strain 972, OD600, 24 h, no modulator (AID 1090);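 note: basal condition with compound alone and no growth modifier present; test concentration not given here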; details: S. pombe 972 growth, higher = more signal, called active from +8 up or from −8 down
[4] = S. cerevisiae growth modulation with rapamycin, primary screen, strain BY4716, OD600, 96 h (AID 1091); details: higher = more signal, called active from +8 up or from −8 down; note: test concentration not given here
[5] = molecular target: Torsin-1A-interacting protein 2 (Homo sapiens) (UniProt Q8NFQ8); assay: LULL1 binders on small-molecule microarray, primary screen, cell lysate, human LULL1 lysate, 635/667 nm fluorescence (AID 1092); details: hLULL1 lysate binding, 635 nm fluorescence, higher = more signal;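 note: probe is lysate of COS7 cells overexpressing human LULL1; score merges per-feature 667 nm fluorescence with signal-to-noise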
Sequence of Torsin-1A-interacting protein 2 (Homo sapiens) (Q8NFQ8 whole entry, looked up): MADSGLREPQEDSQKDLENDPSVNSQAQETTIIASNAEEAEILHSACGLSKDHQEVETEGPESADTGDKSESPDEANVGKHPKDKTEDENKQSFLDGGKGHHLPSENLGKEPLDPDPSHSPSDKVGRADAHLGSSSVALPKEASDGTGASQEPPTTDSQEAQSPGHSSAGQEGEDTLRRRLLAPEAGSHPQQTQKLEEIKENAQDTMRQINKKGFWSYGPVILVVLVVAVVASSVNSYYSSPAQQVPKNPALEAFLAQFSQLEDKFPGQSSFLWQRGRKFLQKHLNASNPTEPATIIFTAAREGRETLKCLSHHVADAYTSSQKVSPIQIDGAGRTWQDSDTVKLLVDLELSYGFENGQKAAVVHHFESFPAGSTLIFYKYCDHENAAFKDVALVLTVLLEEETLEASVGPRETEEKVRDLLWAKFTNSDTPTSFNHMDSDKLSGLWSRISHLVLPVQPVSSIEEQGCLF

[6] = E. coli growth modulation, two-sided OD650, primary screen, E. coli filamentation project, strain DRC41, 24 h (AID 1093); details: OD650, 24 h, higher = more signal, called active from +8 up or from −8 down;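 note: MC1000 strain lacking acrAB efflux and sulA so SOS filamentation is blocked; test concentration not given here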
[7] = small-molecule microarray binders of probe aLefty2, primary screen, biochemical, biotinylated probe, 635/667 nm fluorescence (AID 1094); details: higher = more signal;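 note: score merges spot fluorescence near 667 nm with spot signal-to-noise ratio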
[8] = tested on: Noggin (protein binding on small-molecule microarray); assay: Noggin binders on small-molecule microarray, primary screen, biochemical, 635/667 nm fluorescence (AID 1095); details: 635 nm fluorescence, higher = more signal;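 note: score merges 667 nm feature fluorescence with signal to noise over triplicate slides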
[9] = molecular target: Neurogenic locus notch homolog protein 3 (Homo sapiens) (UniProt Q9UM47); assay: NOTCH3 binders on small-molecule microarray, primary screen, biochemical, 635/667 nm fluorescence (AID 1096); details: NOTCH3 binding, 635 nm fluorescence, higher = more signal
Sequence of Neurogenic locus notch homolog protein 3 (Homo sapiens) (Q9UM47 whole entry, looked up): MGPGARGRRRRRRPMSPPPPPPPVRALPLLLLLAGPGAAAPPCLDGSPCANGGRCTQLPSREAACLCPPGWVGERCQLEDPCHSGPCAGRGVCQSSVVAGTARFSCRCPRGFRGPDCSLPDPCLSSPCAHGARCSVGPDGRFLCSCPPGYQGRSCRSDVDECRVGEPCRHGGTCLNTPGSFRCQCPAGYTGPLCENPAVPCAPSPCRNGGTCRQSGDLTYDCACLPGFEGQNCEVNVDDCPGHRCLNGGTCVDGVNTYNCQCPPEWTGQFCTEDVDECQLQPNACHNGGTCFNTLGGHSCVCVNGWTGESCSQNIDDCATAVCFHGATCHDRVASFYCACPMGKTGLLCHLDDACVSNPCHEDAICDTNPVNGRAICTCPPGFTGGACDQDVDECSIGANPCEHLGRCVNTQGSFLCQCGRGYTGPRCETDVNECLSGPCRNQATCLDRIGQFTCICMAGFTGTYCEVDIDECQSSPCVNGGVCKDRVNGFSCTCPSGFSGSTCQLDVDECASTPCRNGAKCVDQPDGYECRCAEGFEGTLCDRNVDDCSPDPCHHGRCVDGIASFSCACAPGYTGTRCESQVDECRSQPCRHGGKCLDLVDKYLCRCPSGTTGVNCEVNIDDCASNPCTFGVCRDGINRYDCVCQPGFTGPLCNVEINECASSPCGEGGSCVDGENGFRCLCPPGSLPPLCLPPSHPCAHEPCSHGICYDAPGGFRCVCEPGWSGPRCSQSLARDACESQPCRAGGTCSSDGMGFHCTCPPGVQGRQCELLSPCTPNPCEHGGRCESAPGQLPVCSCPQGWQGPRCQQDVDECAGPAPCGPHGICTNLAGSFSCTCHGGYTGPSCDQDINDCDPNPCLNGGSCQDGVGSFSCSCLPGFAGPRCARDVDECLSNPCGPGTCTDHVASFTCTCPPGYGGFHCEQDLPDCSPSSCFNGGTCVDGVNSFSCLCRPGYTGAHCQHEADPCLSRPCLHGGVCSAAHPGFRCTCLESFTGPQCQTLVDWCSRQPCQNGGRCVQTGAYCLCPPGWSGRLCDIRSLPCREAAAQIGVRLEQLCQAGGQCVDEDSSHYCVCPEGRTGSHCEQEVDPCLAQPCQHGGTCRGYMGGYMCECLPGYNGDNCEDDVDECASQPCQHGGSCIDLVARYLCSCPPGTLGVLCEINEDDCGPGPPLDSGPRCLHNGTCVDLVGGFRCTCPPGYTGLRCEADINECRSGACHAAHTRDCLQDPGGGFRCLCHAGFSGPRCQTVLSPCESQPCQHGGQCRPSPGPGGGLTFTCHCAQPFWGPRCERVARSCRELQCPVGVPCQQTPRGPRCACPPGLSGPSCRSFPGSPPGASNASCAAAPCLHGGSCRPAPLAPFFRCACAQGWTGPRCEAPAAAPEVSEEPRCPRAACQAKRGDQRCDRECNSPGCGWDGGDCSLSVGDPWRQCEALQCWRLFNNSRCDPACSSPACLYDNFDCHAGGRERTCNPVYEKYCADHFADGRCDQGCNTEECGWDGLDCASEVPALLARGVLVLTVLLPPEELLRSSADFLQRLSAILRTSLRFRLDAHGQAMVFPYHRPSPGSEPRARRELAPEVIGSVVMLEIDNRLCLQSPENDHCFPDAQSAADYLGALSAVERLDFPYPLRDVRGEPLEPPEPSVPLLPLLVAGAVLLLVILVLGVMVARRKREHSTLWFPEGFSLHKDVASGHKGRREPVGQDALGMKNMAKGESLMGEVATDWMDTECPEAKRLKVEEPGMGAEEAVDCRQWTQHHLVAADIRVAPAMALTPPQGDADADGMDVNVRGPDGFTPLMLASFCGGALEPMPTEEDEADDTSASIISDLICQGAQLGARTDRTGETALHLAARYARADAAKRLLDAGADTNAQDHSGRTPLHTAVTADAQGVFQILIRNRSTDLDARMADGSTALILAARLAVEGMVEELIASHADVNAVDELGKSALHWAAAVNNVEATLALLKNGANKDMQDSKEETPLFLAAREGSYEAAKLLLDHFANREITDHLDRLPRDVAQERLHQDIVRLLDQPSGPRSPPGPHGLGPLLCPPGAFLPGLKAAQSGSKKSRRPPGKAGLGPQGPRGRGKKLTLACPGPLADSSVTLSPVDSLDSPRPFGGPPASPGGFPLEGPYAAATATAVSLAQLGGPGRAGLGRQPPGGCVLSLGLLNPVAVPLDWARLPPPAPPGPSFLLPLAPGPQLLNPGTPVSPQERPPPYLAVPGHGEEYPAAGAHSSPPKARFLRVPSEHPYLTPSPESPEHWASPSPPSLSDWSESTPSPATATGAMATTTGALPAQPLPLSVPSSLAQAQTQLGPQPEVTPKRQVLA

[10] = small-molecule microarray binders of probe aEGFR, primary screen, biochemical, biotinylated probe, 635/667 nm fluorescence (AID 1097); details: higher = more signal;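 note: probe is a biotinylated anti-EGFR antibody binding compounds printed on slides; score combines fluorescence near 667 nm and signal to noise of each spot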
[11] = tested on: Plasmodium falciparum Sir2 (PF13_0152, Sir2A); assay: pfSir2 binders on small-molecule microarrays, primary screen, biochemical, small-molecule microarray, 635 nm fluorescence (AID 1098); details: small-molecule microarray binding, fluorescence 635 nm; higher = more signal;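 note: score merges spot fluorescence intensity with its signal-to-noise ratio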
[12] = small-molecule microarray binders of probe aDKK1, primary screen, biochemical, biotinylated probe, 635/667 nm fluorescence (AID 1099); details: higher = more signal;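 note: score merges 667nm spot fluorescence with signal to noise across triplicate slides; reference of the scale not given here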
[13] = small-molecule microarray binders of probe aCHRDL2, primary screen, biochemical, biotinylated probe, 635/667 nm fluorescence (AID 1100); details: higher = more signal
[14] = splicing luciferase reporter signal modulators, primary screen, spliceosome inhibition project, cell-based, HEK293, splice +/- reporter (AID 1101); details: luminescence, 24 h, higher = more signal, called active from +8 up or from −8 down;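 note: HEK293 cells carrying a splicing-competent luciferase reporter gene; test concentration not given here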
[15] = molecular target: Fibroblast growth factor 10 (Homo sapiens) (UniProt O15520); assay: FGF10 binders on small-molecule microarrays, primary screen, biochemical, small-molecule microarray, 635 nm fluorescence (AID 1102); details: FGF10 binding, fluorescence 635 nm, higher = more signal
Sequence of Fibroblast growth factor 10 (Homo sapiens) (O15520 whole entry, looked up): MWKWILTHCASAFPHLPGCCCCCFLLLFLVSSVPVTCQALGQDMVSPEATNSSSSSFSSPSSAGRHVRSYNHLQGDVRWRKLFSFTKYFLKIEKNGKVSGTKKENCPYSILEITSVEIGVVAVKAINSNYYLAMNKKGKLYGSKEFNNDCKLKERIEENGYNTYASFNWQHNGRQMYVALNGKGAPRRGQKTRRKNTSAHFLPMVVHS

[16] = tested on: glycogen synthase kinase-3 (GSK3A per assay name; protocol says GSK3B); assay: GSK3 binders on small-molecule microarrays, primary screen, biochemical, small-molecule microarray, 635 nm fluorescence, GSK3A (AID 1103); details: small-molecule microarray binding, fluorescence 635 nm; higher = more signal; note: the record names both GSK3A and GSK3B
[17] = molecular target: Epidermal growth factor receptor (Homo sapiens) (UniProt P00533); assay: EGFR binders on small-molecule microarrays, primary screen, biochemical, small-molecule microarray, 635 nm fluorescence (AID 1104); details: EGFR binding, higher = more signal;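 note: score merges 667 nm emission intensity with spot signal to noise over triplicate slides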
Sequence of Epidermal growth factor receptor (Homo sapiens) (P00533 whole entry, looked up): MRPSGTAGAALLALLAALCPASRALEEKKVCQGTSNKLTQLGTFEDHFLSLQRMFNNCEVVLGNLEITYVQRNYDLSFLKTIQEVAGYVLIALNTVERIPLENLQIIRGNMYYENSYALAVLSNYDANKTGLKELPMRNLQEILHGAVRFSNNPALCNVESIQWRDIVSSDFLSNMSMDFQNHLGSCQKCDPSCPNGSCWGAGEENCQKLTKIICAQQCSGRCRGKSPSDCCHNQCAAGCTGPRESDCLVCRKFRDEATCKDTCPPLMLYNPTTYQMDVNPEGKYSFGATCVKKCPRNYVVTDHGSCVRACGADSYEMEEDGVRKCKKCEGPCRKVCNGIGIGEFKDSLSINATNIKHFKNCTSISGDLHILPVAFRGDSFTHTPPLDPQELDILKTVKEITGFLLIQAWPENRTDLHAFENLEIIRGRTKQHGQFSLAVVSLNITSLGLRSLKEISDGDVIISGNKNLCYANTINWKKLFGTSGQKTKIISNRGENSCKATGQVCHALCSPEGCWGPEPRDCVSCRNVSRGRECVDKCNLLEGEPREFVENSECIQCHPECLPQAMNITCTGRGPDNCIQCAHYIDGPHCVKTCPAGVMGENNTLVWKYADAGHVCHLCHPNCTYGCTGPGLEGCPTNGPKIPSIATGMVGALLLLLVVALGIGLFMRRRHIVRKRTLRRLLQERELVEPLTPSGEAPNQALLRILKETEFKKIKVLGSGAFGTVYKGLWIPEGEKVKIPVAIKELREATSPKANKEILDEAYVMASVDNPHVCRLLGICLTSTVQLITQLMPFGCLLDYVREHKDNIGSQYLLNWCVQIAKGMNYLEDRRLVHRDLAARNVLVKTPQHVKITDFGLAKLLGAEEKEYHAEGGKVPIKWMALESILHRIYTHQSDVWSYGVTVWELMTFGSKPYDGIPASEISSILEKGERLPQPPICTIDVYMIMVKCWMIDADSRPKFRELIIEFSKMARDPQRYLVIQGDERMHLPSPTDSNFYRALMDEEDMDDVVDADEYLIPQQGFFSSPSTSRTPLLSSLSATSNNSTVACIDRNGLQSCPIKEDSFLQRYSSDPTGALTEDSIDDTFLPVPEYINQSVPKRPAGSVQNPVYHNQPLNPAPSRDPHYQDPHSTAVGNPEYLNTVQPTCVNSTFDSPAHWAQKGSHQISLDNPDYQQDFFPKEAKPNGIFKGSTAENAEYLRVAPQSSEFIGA

[18] = molecular target: Follistatin-related protein 3 (Homo sapiens) (UniProt O95633); assay: FSTL3 binders on small-molecule microarrays, primary screen, biochemical, small-molecule microarray, 635 nm fluorescence (AID 1105); details: FSTL3 binding, higher = more signal;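 note: score merges emission near 667 nm and signal to noise per printed spot across three slides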
Sequence of Follistatin-related protein 3 (Homo sapiens) (O95633 whole entry, looked up): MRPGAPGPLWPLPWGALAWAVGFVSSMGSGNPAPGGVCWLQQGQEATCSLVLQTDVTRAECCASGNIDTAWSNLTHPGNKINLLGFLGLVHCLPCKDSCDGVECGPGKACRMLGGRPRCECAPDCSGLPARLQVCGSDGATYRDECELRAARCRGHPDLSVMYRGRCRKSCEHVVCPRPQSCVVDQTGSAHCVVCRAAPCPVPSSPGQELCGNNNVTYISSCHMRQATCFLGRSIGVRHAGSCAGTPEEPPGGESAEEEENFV

[19] = molecular target: Dickkopf-related protein 1 (Homo sapiens) (UniProt O94907); assay: DKK1 binders on small-molecule microarrays, primary screen, biochemical, small-molecule microarray, 635 nm fluorescence scan (AID 1106); details: DKK1 binding, higher = more signal;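 note: score merges emission near 667 nm with signal to noise over three replicate slides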
Sequence of Dickkopf-related protein 1 (Homo sapiens) (O94907 whole entry, looked up): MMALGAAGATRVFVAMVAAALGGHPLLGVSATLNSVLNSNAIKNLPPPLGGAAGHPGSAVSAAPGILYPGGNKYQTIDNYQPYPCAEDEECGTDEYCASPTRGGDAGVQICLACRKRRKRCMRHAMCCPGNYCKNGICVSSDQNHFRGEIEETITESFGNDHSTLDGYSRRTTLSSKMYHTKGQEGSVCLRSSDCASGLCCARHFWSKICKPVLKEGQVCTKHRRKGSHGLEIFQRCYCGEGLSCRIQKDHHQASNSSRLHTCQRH

[20] = tested on: Inhibin beta A chain (activin A); assay: INHBA (activin A) binders on microarrays, primary screen, biochemical, small-molecule microarray, 635 nm fluorescence scan (AID 1107); details: small-molecule microarray binding, higher = more signal;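 note: mouse activin A protein probed at 4.33 µg/mL on printed slides; score merges bound-protein fluorescence near 667 nm with spot signal-to-noise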

SMILES	composite z-score [1]	z-score [2]	z-score [3]	z-score [4]	composite z-score [5]	z-score [6]	composite z-score [7]	composite z-score [8]	composite z-score [9]	composite z-score [10]	composite z-score [11]	composite z-score [12]	composite z-score [13]	z-score [14]	composite z-score [15]	composite z-score [16]	composite z-score [17]	composite z-score [18]	composite z-score [19]	composite z-score [20]
Cc1ccc(F)cc1S(=O)(=O)N[C@H]1CCN(Cc2ccc(OC(C)C)cc2)C1	1.48	-1.09 (inactive)	-13.1 (active)	-1.03 (inactive)	1.17	-2.66 (inactive)	-0.218	1.41	0.0527	-0.18	1.23	-0.322	-0.747	-0.24 (inactive)	0.44	0.0619	-0.437	0.195	0.577	-0.22
C=C(CCCC)/C(=C/C[C@H](OC(C)=O)c1cccc(OCCO)c1)c1cnc2ccccc2c1	0.12	1.94 (inactive)	0.924 (inactive)	1.32 (inactive)	-0.0488	0.442 (inactive)	-0.116	-0.271	0.0799	-0.169	0.989	-0.149	-0.0497	-0.142 (inactive)	-0.252	-0.31	0.228	0.234	0.0193	1.83
COCCOC(=O)N1C(=O)[C@@]2(c3cc(C#Cc4ccc(OC)cc4)ccc31)[C@H](c1ccc(OCCO)cc1)N1[C@H](c3ccccc3)[C@H](c3ccccc3)OC(=O)[C@H]1[C@@H]2C(=O)NC[C@H](O)c1ccccc1	1.5	3.3 (inactive)	2.29 (inactive)	7.99 (inactive)	2.31	0.0136 (inactive)	0.3	0.729	1.1	0.259	1.38	0.92	0.537	-0.279 (inactive)	1.16	1.27	0.696	0.475	0.473	0.961
COC(=O)C1(Cc2ccccc2)C=C2C(=C(C)C(=O)C2C)CN1 (stereo not given)	-0.467	-1.06 (inactive)	0.163 (inactive)	-0.0472 (inactive)	2.04	-0.366 (inactive)	0.732	-0.233	-0.016	-0.0146	1.66	1.21	1.22	1.44 (inactive)	0.231	-0.333	-0.362	0.513	-0.424	1.43
COCCOC(=O)N1C(=O)[C@@]2(c3cc(C#CCC(C(=O)OC)C(=O)OC)ccc31)[C@H](C(=O)Nc1nc3ccccc3s1)[C@H]1C(=O)O[C@H](c3ccccc3)[C@H](c3ccccc3)N1[C@@H]2c1ccc(O)cc1	1.53	1.42 (inactive)	0.431 (inactive)	1.16 (inactive)	2.51	0.28 (inactive)	0.0085	0.92	1.04	0.107	1.42	0.0737	0.309	-0.88 (inactive)	1.34	1.3	0.861	1.41	1.06	0.157
C[C@@H]1NC(=O)C([C@@H](C)OCc2ccccc2)NC(=O)[C@@]23C(=O)N[C@@H](Cc4ccccc4)C2[C@H](C)[C@@]2(C)O[C@H]2C3/C=C/C/C=C\CNC1=O (stereo not given in full)	-0.448	0.35 (inactive)	-0.258 (inactive)	0.186 (inactive)	-0.327	-1.07 (inactive)	-0.205	-0.0322	0.177	-0.109	1.58	-0.76	-0.751	0.531 (inactive)	0.224	-0.297	-0.506	0.11	0.382	1.44
COC(=O)C(CC#Cc1ccc2c(c1)[C@]1(C(=O)N2)[C@H](c2ccccc2OCCO)N2[C@H](c3ccccc3)[C@H](c3ccccc3)OC(=O)[C@H]2[C@@H]1C(=O)N1CCc2cc(OC)c(OC)cc2C1)C(=O)OC	1.53	2.1 (inactive)	1.13 (inactive)	4.27 (inactive)	3.01	0.463 (inactive)	-0.174	1.08	1.09	0.0355	1.56	0.0978	0.048	-0.795 (inactive)	0.71	1.3	1.02	1.26	0.882	0.279
NC(=O)N1C(=O)C2C(C1=O)C1C=C(CCCO)C2C(c2ccc(CN3CCCC3)cc2)N1Cc1cc2c(cc1Br)OCO2 (stereo not given)	0.964	-2.23 (inactive)	-0.251 (inactive)	-0.665 (inactive)	0.835	0.181 (inactive)	-0.128	0.208	-0.788	-0.211	-0.0167	-0.204	0.228	0.343 (inactive)	0.325	0.177	-0.287	-0.0816	0.388	0.45
